Test results as given in PMC12136788.
Whole data set: some 24,000 sequences, median “enrichment r” near 0.99, cut for the highest 2% near 3.7. Not all results are given here.

T1: UNK ZnF1-3 (human, UniProt Q9C0B0 31-174)
T1 sequence: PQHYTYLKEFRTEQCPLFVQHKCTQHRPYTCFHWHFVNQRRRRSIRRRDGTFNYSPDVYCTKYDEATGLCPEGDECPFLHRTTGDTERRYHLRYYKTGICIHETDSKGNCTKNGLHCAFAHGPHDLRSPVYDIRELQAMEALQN

B1: chr9:66219764:66219765:+_ENSMUSG00000038664_ENSMUST00000042824|mus_mus|motif|central (ssRNA)
RNA: GGGAGUUCUACAGUCCGACGAUCUUCAAAAUCAGGCAACUGUGGUCCUUUGAGGCAUAAAACCUGUUGAGGCAAAGGUACGGCUUCCUUAUUGCUGAUCAGUUUAGAAUACAAAACGGUAACUCCCUCUCUUGUAGCAAUAGACAACAGAGGAUUGAGCAUCA
B2: chr7:44244176:44244177:+_ENSG00000106636_ENST00000223369|hu_mus|hu_hu_hu_mus_False|38_108 (ssRNA)
RNA: GGGAGUUCUACAGUCCGACGAUCACUAUCAUUCCGGACGUAGACAUGGCAAAGAUACUCUUGUUCUUUGACAGAAGCUCUGCUGCCUUUCCCCGAGCGCUCCACAAUCAGUUGACUUGUAAAGGUCAUGAAUUCCUGCACACUCAACAGAGGAUUGAGCAUCA
B3: 109692034_109692919_6190_CDS_ENSG00000148143_ENST00000277225|human|control|control (ssRNA)
RNA: GGGAGUUCUACAGUCCGACGAUCGAGGUGAUUGCAGAUGGCUCGGAGCGUUGGGUGCACUUCCACACAGAAUUUACAUUUGUAGCCCACCACUUUCCUCUCCUUGAUCUUUGGCACCUCUUCUAAGUGACCAAAAGGCCUCUCCAACAGAGGAUUGAGCAUCA
B4: chr1:220276048:220276049:+_ENSG00000067704_ENST00000302637|hu_hu|hu_hu_hu_mus_True|38_88 (ssRNA)
RNA: GGGAGUUCUACAGUCCGACGAUCGCAAAUUGCCUGGUUGGCGGGAAUCGUCCAAGGCUGGGUGGUCCAAACUAAAACGCUAACAGGGGAUGAGGCAUCUAUAAGAGACUCCAACUUCGGAGGAGGUCUCAGGAGGGGGAAUCUCAACAGAGGAUUGAGCAUCA
B5: chr1:115282363:115282364:-_ENSG00000009307_ENST00000339438|perfect_dup|motif|central (ssRNA)
RNA: GGGAGUUCUACAGUCCGACGAUCAUCAUCUCCUACUUUUAAGUCUUGCAGGUUGCCAUUAUACUGUGAACAGUGGAAGAAAAGUCGGGCUUGACGUUCUGAACACUGAAUAAAUCCGUAAGAGGUUAACAGUUUUUCAAUAACCAACAGAGGAUUGAGCAUCA
B6: chr18:35748043:35748044:+_ENSMUSG00000037236_ENSMUST00000166793|perfect_dup|FALSE|FALSE (ssRNA)
RNA: GGGAGUUCUACAGUCCGACGAUCUGUAUAAAAGAGUGAACACAGCUUACAGUAAAACCCUGUUUUAGGUAUCACAUAGUCUAUACCAACAGGAACAUUAGGCUGAUAUGGUCCGAUUCUAUACUCAUCGGGAAUUGUAUAAUCCAACAGAGGAUUGAGCAUCA
B7: chr2:179515052:179515053:+_ENSMUSG00000000305_ENSMUST00000000314|mus_hu|mus_mus_mus_hu_False|28_58 (ssRNA)
RNA: GGGAGUUCUACAGUCCGACGAUCGCUGUCCCAUGCAGUCACCGUGAACGCCACCUGCUCGGAGGGGACCUGCAGCUCCCUAGUGGCGAAGACUGUCCCAUCUGCCCCGACUUUGAAGUCCAUGCUGUUGGUCUCAUAUUGUGUCAACAGAGGAUUGAGCAUCA
B8: chr7:135612270:135612271:-_ENSG00000105887_ENST00000393085|hu_mus|hu_hu_hu_mus_False|8_8 (ssRNA)
RNA: GGGAGUUCUACAGUCCGACGAUCGUUUUUUUCUGAGAUGUUAAAUAGUACUUCAGUGGAAAACAAAACUUAACCUUUUAUUAAUGCGUGUUGUACCAAAAGCAGACAUUUUAGCUUCAUUUAUUCACUCAAAAUAUCAUUAAGCAACAGAGGAUUGAGCAUCA
B9: chr18:56819859:56819860:+_ENSG00000166562_ENST00000588875|hu_mus|hu_hu_hu_mus_True|88_88 (ssRNA)
RNA: GGGAGUUCUACAGUCCGACGAUCAACCUUGAUUACUCUGUGAACUAUUGGAAUGUCUCUUCCUUCAACCUUAAAAACAACUAUUUCACCAGCUCUGAUGGGGUCCUCCCGGAAAUUCGUGAGGAACAGCAGAUCUCCUCUGUGCAACAGAGGAUUGAGCAUCA
B10: chr5:145543945:145543946:-_ENSG00000133706_ENST00000545646|hu_hu|hu_hu_hu_mus_True|38_58 (ssRNA)
RNA: GGGAGUUCUACAGUCCGACGAUCCUGAACGGCCAGUGGUGGGAAAUAAUCAAGCCAGUGCUCUGCUUCAGAAAACUUUACUAUCUCGUCAUCAGAGAGGCCAAGGGAUUUCAUAAUGUCCCACUGGUACUUAGAAGAUCCUGCCAACAGAGGAUUGAGCAUCA
B11: chr12:73313434:73313435:-_ENSMUSG00000021087_ENSMUST00000021497|mus_mus|motif|central (ssRNA)
RNA: GGGAGUUCUACAGUCCGACGAUCCAUAUAUCCUAAGAGUACAGGAAGAGCCUCAAAACACCUGUCUCAAAGUUUGCCUCGGAGAUUAUGGUACCAGGAAAGGGAAACAAUCAAUUUGCAGUAACGAGGAAGGAGAGAGCUGUUCAACAGAGGAUUGAGCAUCA
B12: 87970796_87970916_7552_CDS_ENSG00000188994_ENST00000369577|human|control|control (ssRNA)
RNA: GGGAGUUCUACAGUCCGACGAUCUUCUGACUGGCAGAGGUUAUCUUCCUGAAAAUCAUUACUUACAUUUGAAGAAGUAUUAGCUUGGGUCUCUACACUUGUGCUAUCUUCAUUUAUUAAUUUUGUAAUAAACAAUUCUGUUAGCAACAGAGGAUUGAGCAUCA
B13: chr15:93570553:93570554:+_ENSG00000173575_ENST00000394196|hu_hu|motif|central (ssRNA)
RNA: GGGAGUUCUACAGUCCGACGAUCUCUAAGGCCAUAGUGUAUCAUGUCAACCCUUGUUCACGUGCAGGUUUUAGGUGAUGCGGACUCCCUCUUUCUCAACCUGUUAUUUCUACCAACAAUGAAAUCUUUCAAAGCCAGACUCCACAACAGAGGAUUGAGCAUCA
B14: 135292008_135298915_3170_CDS_ENSG00000155561_ENST00000285968|human|control|control (ssRNA)
RNA: GGGAGUUCUACAGUCCGACGAUCAUAUAUGACCUGGUAACAUAGCUCAGCCAGCUGAGGAGAUUCUCGCACCGCCACUGGGCCUGUUCUCCCUUCCGUUCCUUUCUCCAAGAUGUUUAGAAUGGCGUGAAGGCAUGUCCGAGGCAACAGAGGAUUGAGCAUCA
B15: chr1:66463027:66463028:+_ENSMUSG00000015222_ENSMUST00000114013|mus_hu|motif|central (ssRNA)
RNA: GGGAGUUCUACAGUCCGACGAUCUUUUCUUUCAGGAGUGGAAAUUCUGCCUCUCCCGGUUUUAAAAGGCUUUUCUUUUCGGUGUUUCUCAAGAGAUGAUCUCCGAGCUUCCUUUUCAGCUUUCUCCUCUUUAGGAAUAGUUUCCAACAGAGGAUUGAGCAUCA
B16: 18138343_18138463_2469_3pUTR_ENSMUSG00000026740_ENSMUST00000166495|mouse|control|control (ssRNA)
RNA: GGGAGUUCUACAGUCCGACGAUCUUAGAUCCAUGUAUUCAUGUGCAUGUGUCUAUGUGGGCUCGGAUGUGUGUGCUGUACCACAAUAUGAAUGCAGAGGUCAGAGGACAGCUCCUGUGAACAUGUGCUUGCUGGAGAGUGAGUCAACAGAGGAUUGAGCAUCA
B17: chr17:88379672:88379673:+_ENSMUSG00000005370_ENSMUST00000005503|mus_mus|motif|central (ssRNA)
RNA: GGGAGUUCUACAGUCCGACGAUCUCCCUUUUGGGCUUCCUUUGACUUUGAACCUGUAUAUGGCUUUAACAUCCUUUUGCGGACCCAGCCCCUUGUUGGGCUGUCAUCAAAGAACUGUACAUGAACACGGACAGAUUUCCCUUUCAACAGAGGAUUGAGCAUCA
B18: chr2:48026839:48026840:+_ENSG00000116062_ENST00000540021|hu_hu|hu_hu_hu_mus_False|48_78 (ssRNA)
RNA: GGGAGUUCUACAGUCCGACGAUCAUAGUGAGCCACUAGCGUCCUAAAUCUGGAACAAUGGCGAUCAUCCGAAAACUGGCCGAUGAAAAACUUUCCCAGUGAAGUGUCCACAAAGCAAACACCAUACACACGAGUGUGACCAGACAACAGAGGAUUGAGCAUCA
B19: chr1:55207850:55207851:+_ENSMUSG00000025979_ENSMUST00000162364|mus_hu|FALSE|FALSE (ssRNA)
RNA: GGGAGUUCUACAGUCCGACGAUCCCGAUGAUGAAAAUAAGCAUGUGAAAAUAUUCUGUAAAUCCUACGGCAUACUGAUCCUAGUUUCGCUACAGAUGAUUCCUUUAUGCUAACCCUGCUGGGAAAAUAUUUAUUGCUAUUCAGCAACAGAGGAUUGAGCAUCA
B20: chr1:213302989:213302990:+_ENSG00000136643_ENST00000366960|hu_hu|motif|central (ssRNA)
RNA: GGGAGUUCUACAGUCCGACGAUCAGAAGCAACAGCCCCUAGUGCUGAAGAAUCCGAAGAAAGAUUGAGACCAAAAGUUCGGAUGGGAGAAUUUUGAUUGGAAGCCAUUCCAUCAUCUAACUCAGCAAGAGAAUCCACAUCAACCAACAGAGGAUUGAGCAUCA
B21: chr1:163117127:163117128:-_ENSG00000143248_ENST00000313961|hu_mus|hu_hu_hu_mus_False|78_98 (ssRNA)
RNA: GGGAGUUCUACAGUCCGACGAUCUGCUACAAAGGAUGGAGGAAAUAUCACAGGGCAUGAUUUCAUAGCCUGACCAGAUGACUACUUGAUUAGCUCCUUAUAAAAUUCAGAGCGCACAAAGCGGGGCAGAGAAUCCUUCUCCAUCAACAGAGGAUUGAGCAUCA
B22: chr3:131220538:131220539:-_ENSG00000114686_ENST00000264995|hu_mus|motif|central (ssRNA)
RNA: GGGAGUUCUACAGUCCGACGAUCUUCUUCAGAAAGAUGUUCAUCCCACCAAGUACUACUCUUGCUGUGGAGAUUUCGGACAAAGAACAAGAUAUUCUUUCUUCUCUCUAAGCCGGGGUCAGCACCUAGGCCUCUGGCGCCACACAACAGAGGAUUGAGCAUCA

Target: T1, UNK ZnF1-3
Assay: nsRBNS (natural sequence RNA bind-n-seq); RBNS binding buffer (assumed for nsRBNS): 25 mM Tris pH 7.5, 150 mM KCl, 3 mM MgCl2, 0.01% Triton X-100, 500 ug/ml BSA, 20 U/ml SUPERase-In, 4 C; UNK is unkempt and MSI1 is Musashi-1; names of the RNAs are library labels; protein concentration not given here; high values mean tight binding

Q: How did the binding signal turn out when B1 was run?
A: 0.879 enrichment R

Q: For B2, which binding signal is on record?
A: 0.779 enrichment R

Q: B3 was tested. Which binding signal did it give?
A: 0.805 enrichment R

Q: For B4, which binding signal is on record?
A: 1.67 enrichment R

Q: For B5, which binding signal is on record?
A: 1.55 enrichment R

Q: With B6 as the binder, how does the binding signal read?
A: 0.418 enrichment R

Q: Which binding signal does the source give for B7 here?
A: 0.737 enrichment R

Q: For B8, which binding signal is on record?
A: 0.523 enrichment R

Q: Which binding signal does the source give for B9 here?
A: 0.697 enrichment R

Q: How did the binding signal turn out when B10 was run?
A: 1.07 enrichment R

Q: How did the binding signal turn out when B11 was run?
A: 2.3 enrichment R

Q: Which binding signal does the source give for B12 here?
A: 0.862 enrichment R

Q: Which binding signal does the source give for B13 here?
A: 0.941 enrichment R

Q: B14 was tested. Which binding signal did it give?
A: 1.11 enrichment R

Q: For B15, which binding signal is on record?
A: 0.426 enrichment R

Q: For B16, which binding signal is on record?
A: 1.27 enrichment R

Q: Which binding signal does the source give for B17 here?
A: 0.538 enrichment R

Q: Which binding signal does the source give for B18 here?
A: 1.26 enrichment R

Q: With B19 as the binder, how does the binding signal read?
A: 1.13 enrichment R

Q: B20 was tested. Which binding signal did it give?
A: 2.3 enrichment R

Q: How did the binding signal turn out when B21 was run?
A: 1.46 enrichment R

Q: How did the binding signal turn out when B22 was run?
A: 0.785 enrichment R
